AMA1 RON2 block: qHTS for Inhibitors of AMA1-RON; Towards Development of Antimalarial Drug Lead: Primary Screen. Plasmodium falciparum AMA1 (3D7) - RON2 peptide interaction. AlphaScreen AMA1-biotinylated RON2 peptide binding. 360,000 tested, 0.2% active. Potency, µM (top dose mostly 58.2 µM), for inactives: at the top dose activity change, negative = inhibition, hits mostly inhibitors. AID 720542, 2013;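 note: 0% = vehicle wells and -100% = peptide control; nearly all actives have a fitted effect of over 45% in size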
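AMA1 (3D7) with his tag at 25 nM final met compounds first, then biotinylated RON2 peptide at 25 nM; detection used donor plus acceptor beads, 10 µg/mL apiece, read by AlphaScreen after 30 min at room temperature.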
AmpC detergent: qHTS Inhibitors of AmpC Beta-Lactamase (assay with detergent). AID 485294, 2010. 370,000 tested, 0.041% active. Potency, µM (highest dose often 114 µM), without a hit: at the top dose activity change, negative = inhibition, hits mostly inhibitors. AmpC hydrolysis of nitrocefin, absorbance 480 nm, 0.01% Triton;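 note: 0% = no-compound wells and -100% = no-enzyme wells; nearly all actives have a fitted effect of over 25% in size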
Target sequence (P00811 whole entry, looked up): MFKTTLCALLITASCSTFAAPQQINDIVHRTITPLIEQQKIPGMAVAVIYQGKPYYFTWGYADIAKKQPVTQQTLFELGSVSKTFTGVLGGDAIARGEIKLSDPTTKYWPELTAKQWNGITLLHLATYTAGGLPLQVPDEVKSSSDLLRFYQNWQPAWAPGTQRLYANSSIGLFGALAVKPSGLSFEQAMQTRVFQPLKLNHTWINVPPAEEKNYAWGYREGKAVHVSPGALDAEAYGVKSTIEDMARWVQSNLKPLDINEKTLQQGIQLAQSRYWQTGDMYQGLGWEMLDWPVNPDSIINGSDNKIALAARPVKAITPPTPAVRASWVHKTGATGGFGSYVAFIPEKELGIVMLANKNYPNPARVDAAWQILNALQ
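AmpC (5.3 nM in the dispensed reagent) in 20 mM phosphate pH 7.0 with 0.01% (detergent screen) or 0.0001% Triton X-100 was preincubated with compounds for 15 min at room temperature. Nitrocefin was then added from an 800 uM solution, and hydrolysis was followed at 480 nm.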
LASV entry inh: qHTS for Inhibitors of binding or entry into cells for Lassa Virus; 300,000 tested, 1.2% active; Lassa virus pseudotype entry inhibition, cell reporter; Potency, µM (titrated, usually from 37.9 µM), for the others: at the highest dose activity change, negative = inhibition, actives largely listed as inhibitors; calls by dose curve; tested in HEK293 cells; note: nearly all actives have a fitted effect of over 50% in size
AmpC no deterg: qHTS Inhibitors of AmpC Beta-Lactamase (assay without detergent); AmpC nitrocefin hydrolysis, absorbance 480 nm, 0.0001% Triton; 330,000 tested, 0.52% active; Potency, µM (titrated, usually from 57.1 µM), inactives show at the top dose activity change, negative = inhibition, most hits filed as inhibitors;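 note: plate controls were no compound for no effect and no enzyme for full effect; nearly all actives have a fitted effect of over 20% in size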
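20 mM phosphate pH 7.0 + 0.01% (detergent screen) or 0.0001% Triton X-100; 5.3 nM AmpC reagent; cpd preinc 15 min RT; nitrocefin (800 uM stock) to start; A480 q20 s × 4 min; Activity was normalised to no-enzyme and no-compound control wells.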
Marburg entry inh: qHTS for inhibitors of binding or entry into cells for Marburg Virus; Marburg virus pseudotyped entry inhibition, cell reporter; Potency, µM (series often up to 37.8 µM), for inactives: at the top dose activity change, negative = inhibition, actives largely listed as inhibitors; 300,000 tested, 1.8% active; calls by dose curve; tested in HEK293 cells
* hit, by the source's call; ? = inconclusive; . = no result given; [ ] = remark or other dose. Only some compounds are listed: those with a hit (about 2.3% of all), similar ones and a draw of the others. Unless noted, calls come from the whole dose curve; as a rule, active = well fitted curve in the direction sought with a large enough effect; inconclusive = small, poorly fitted or top-dose-only effect, or another doubt; inactive = no such curve, though single readings can be large; an effect the other way counts as inactive or inconclusive. Unless noted, % is set by controls: 0 for no effect and ±100 for the full control effect; potency is the fitted concentration of half-maximal effect.

SMILES	AMA1 RON2 block	AmpC detergent	LASV entry inh	AmpC no deterg	Marburg entry inh
Cc1ccc(Cn2nnc3c(=O)[nH]c(C4CCN(C(=O)c5cccs5)CC4)nc32)cc1	6%	1%	2.9µM*	17%	?
O=S(=O)(O)c1cc(O)c2c(O)c(N=Nc3cc(Cl)ccc3O)c(S(=O)(=O)O)cc2c1	-27%	-9%	?	-34%	?
CCc1ccc(NCc2cc3cc4c(cc3n(CC(=O)Nc3ccccc3Cl)c2=O)OCO4)cc1	.	-3%	-4%[46.1 µM]	.	.
CCO[C@H](c1cc(OC)cc([N+](=O)[O-])c1OC)[C@H](C)C=CCC(=O)OC	.	.	.	.	1%[14.2 µM]
CCNC(=O)CN(c1ccc(Cl)cc1)S(=O)(=O)c1ccccc1	-11%	1%	?	-11%	1.2µM*
COc1ccc(NC(=O)c2c(NC(=O)CCC(=O)O)sc3c2CCCCC3)cc1	-7%	1%	.	-14%	.
Cc1cc(C)c(NC(=O)C(C)n2nc(-c3ccc(C)c(C)c3)ccc2=O)c(C)c1 (stereo not given)	.	19%	-11%[46.1 µM]	.	2%[46.1 µM]
CC1CCC(C(=O)C2C(=O)C3=C(CCCC3)C2=O)CC1 (stereo not given)	.	.	.	.	-15%
COc1ccccc1NC(=O)c1cnc(SCC(=O)N2CCOCC2)n(C)c1=O	.	2%	5%[46.1 µM]	.	.
Clc1ccc(COC(Cn2ccnc2)c2ccc(Cl)cc2Cl)cc1 (stereo not given)	-1%	-7%	-29%	29%	-40%
COc1cc(C2NC(=S)NC(C)=C2C(=O)c2ccccc2)ccc1O (stereo not given)	-2%	-5%	0%	14µM*	?
CN(CC(=O)Nc1ccccc1-c1ccccc1)Cc1ccccc1Cl	1%	-11%	-8%	-34%	11µM*
CCN(CC)CCOc1ccc(Br)cc1	-9%	0%	1%	-12%	3%
CCOC(=O)c1c(C)oc2ncnc(N3CCN(c4ccccc4OC)CC3)c12	.	19%	5%[46.1 µM]	.	.
CCOc1ccc(CCNC(=O)c2cc3sccc3n2CC)cc1OCC	-26%	0%	15µM*	.	?
CC1=NN(c2ccc(C)cc2)C(=O)/C1=C/c1ccc(-c2cc([N+](=O)[O-])ccc2O)o1	-23%	-11%	.	16µM*	.
Cc1cc(C)c(NC(=O)c2cc3c(=O)n4ccccc4nc3n2C)c(C)c1	.	4%	-23%[46.1 µM]	.	.
O=C(Cc1ccccc1[N+](=O)[O-])OCC(=O)c1c[nH]c2ccccc12	-6%	-20%	22%	10µM*	12%
Cc1noc(C)c1CSc1nc2sc(C)c(C)c2c(=O)n1C1CCCC1	-17%	13%	-23%	-18%	12µM*
COC(=O)CS(=O)(=O)c1nnc([C@H](Cc2ccccc2)NC(=O)OC(C)(C)C)o1	27%	35µM*	?	?	?
CCCOc1ccc(/C=N/Nc2ccccc2[N+](=O)[O-])c(O)c1	-16%	5%	2.8µM*	-26%	4.5µM*
O=C(Nc1ccc(F)cc1)c1nn(-c2ccccc2)c(=O)cc1Cl	34%	2%	?	-11%	7.1µM*
O=C(COc1ccc(/C=N/NC(=O)CSCc2ccc([N+](=O)[O-])cc2)cc1)NCc1ccco1	-3%	-10%	?	-14%	11µM*
CC(C(=O)c1ccc(-c2ccccc2)cc1)[n+]1ccccc1 (stereo not given)	-14%	-12%	?	7%	10µM*
CC(=O)Nc1ccc(C2Nc3c(C)cc(C)cc3-c3cc(C)nn32)cc1 (stereo not given)	.	-7%	3%[46.1 µM]	.	?
SMILES	AMA1 RON2 block	AmpC detergent	LASV entry inh	AmpC no deterg	Marburg entry inh
O=C(CSc1nccn1Cc1ccccc1)Nc1ccc2c(c1)OCO2	.	1%	1%[46.1 µM]	.	.
CC(C)CCNC(=O)Cc1ccc(Nc2nc(=S)[nH]c3ccccc23)cc1	80%	3%	.	16µM*	?
CCOC(=O)c1c(NC(NC(=O)C(C)C)C(Cl)(Cl)Cl)sc2c1CCC2 (stereo not given)	15%	?	?	-39%	11µM*
COc1ccc([C@]23Cc4cc(OC)c(OC)cc4[C@H](O2)C2=C(CC(C)(C)CC2=O)O3)cc1	.	.	.	.	20%[14.2 µM]
O=C(Nc1ccn(Cc2ccccc2F)n1)c1ccc(COc2cccc(Br)c2)cc1	5%	-7%	?	-35%	8.9µM*
COc1ccc(NC2=CC(=O)CC(c3ccc(C)cc3)C2)c(OC)c1 (stereo not given)	-15%	.	-32%	.	-5%[46.1 µM]
O=C(Nc1ccc2nc(SCC(=O)N3CCCc4ccccc43)sc2c1)c1ccccc1	.	19%	?	.	?
COc1ccccc1NS(=O)(=O)c1cc(NC(=O)C2CC2)ccc1N1CCOCC1	.	-1%	.	-10%	.
C[C@@H]1N[S+](=O)([O-])c2cc(Cl)ccc2O[C@H]1c1ccccc1	.	.	2%[46.1 µM]	.	.
CCOC(=O)N1CCc2c(sc3c2C(=O)NC(c2ccc(N(C)C)cc2)N3)C1 (stereo not given)	.	13%	?	.	?
O=C(Nc1ccc(Cl)c(C(F)(F)F)c1)C1CCCN(S(=O)(=O)c2cccc3cccnc23)C1 (stereo not given)	.	4%	5.6µM*	.	.
O=C(N/N=C/c1ccccc1F)c1csc2c1CCCC2	16%	8%	11µM*	-28%	10%
CCN(CC)S(=O)(=O)c1ccc(C(=O)NCCSc2c(-c3ccc(C)cc3)[nH]c3ccccc23)cc1	.	1%	?	.	?
Cc1ccc2nc(/N=C(\N)NC(=O)NC3CCCCC3)nc(C)c2c1	5%	-1%	?	-47%	5.6µM*
COc1cc(Cl)c(C)cc1NC(=O)Cn1cc(S(=O)(=O)N2CCC(C)CC2)c2ccccc2c1=O	.	0%	0%[46.1 µM]	.	-15%[46.1 µM]
COc1ccc(C(Nc2ccccn2)c2ccc3ccc(C)nc3c2O)cc1C (stereo not given)	.	11%	?	.	?
COc1ccc(/C=C/C(=O)NC(=S)NNC(=O)c2ccco2)cc1	-6%	-14%	4.5µM*	-36%	?
Brc1ccc(NC2=Nc3ccccc3CC2)cc1	-2%	0%	-26%	-33%	-24%
CCCS(=O)(=O)c1c(S(=O)(=O)CCC)c2cc(-c3ccncc3)ccn2c1C(=O)OC	4%	-4%	0%	202%	5.6µM*
C=C1C(=O)OC2CC1C(O)CC(C)=CCCC(C)=CC(O)CC2C (stereo not given)	19%	.	?	.	4µM*
Cc1cc(NC(=O)CSCC(=O)OCC(=O)c2cccc(Br)c2)no1	-9%	1%	.	32µM*	.
COc1ccc(-c2noc(N(c3ccc(F)c(Cl)c3)c3nc(-c4ccc(OC)c(OC)c4)no3)n2)cc1OC	.	-3%	-19%[46.1 µM]	.	0%[46.1 µM]
Cc1ccccc1C(=O)Oc1cccc(Nc2ncnc3ccccc23)c1	2%	.	10µM*	.	11µM*

Source: PubChem BioAssay (National Center for Advancing Translational Sciences (NCATS))
